Mac1 fbg inh: blocks human CD11b/CD18 adhesion to fibrinogen; P05107+P11215; K562 CD11b/CD18 adhesion to fibrinogen, ATPlite luminescence; Mn2+ added to activate the integrin; inhibition, % at 10 µM; actives 0.54% (n = 93,000);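 active means primary inhibition of 50% or more at 10 µM, then 40% or more on retest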
Cav3 T inh: human Cav3.2 channel inhibition, primary screen; Cav3.2-expressing cells, Fluo-4 calcium fluorescence FDSS; hits give low values; B-score at 10 µM; AID 449739; O95180; actives 4% (n = 100,000);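 active means single-dose well whose peak fluorescence ratio is a statistical outlier from its plate by either plate-standardised score or position-corrected B-score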
CD11b adhes enh: CD11b/CD18-fibrinogen binding enhancement | P05107+P11215 | activation, % at 10 µM | actives 0.07% (n = 93,000) | K562 CD11b/CD18 adhesion to fibrinogen, ATPlite luminescence;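 active means 10 µM primary screen giving 50% or more activity, confirmed by 40% or more on retest at that dose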
MRP-1 activ: activators of MRP-1. H69AR cells + doxorubicin, viability rescue, CellTiter-Glo. viability increase, % at 10 µM. actives 0.61% (n = 140,000);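 active means viability gain under doxorubicin at or above a set limit, the compound median plus 3 SD, cut at about 4.7% in these data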;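 further: MRP-1 overexpressing cells given doxorubicin 25 µM after compound pretreatment; 18-22 h compound pretreatment then 72 h with doxorubicin before readout; 0% = doxorubicin-only wells and 100% = vehicle-treated cells without doxorubicin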
MRP reversal: reverses drug resistance mediated by MRP; H69AR cells + 2 uM doxorubicin, CellTiter-Glo, 72 h; differential viability (reversal), % at 10 µM; actives 0.04% (n = 85,000);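 active means viability drop by adding the cancer drug above about 55%, with treated viability meeting a 40% cutoff, limit read from the data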;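 further: viability without doxorubicin minus viability with 2 µM doxorubicin for each compound; larger differential means the compound sensitizes cells more to doxorubicin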
PTK2B oligo ant: blocks oligomerization of human Pyk2 in cells; actives 0.83% (n = 99,000); z-score (the deposit names both 25 µM and 10 µM); Q14289; Q293 cells, Pyk2 FERM NanoBiT luminescence; hits give low values;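 active means Z-score of -3 or lower, scaled per plate to the spread of control and sample wells; inactive means z-score above -3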;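 further: negative z-score means lost luminescence so less FERM oligomerization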
The depositor's hits bear a star; / = not tested or not shown. Hits are enriched below; roughly 4.1% of the tested compounds scored in any of these assays.

SMILES	Mac1 fbg inh	Cav3 T inh	CD11b adhes enh	MRP-1 activ	MRP reversal	PTK2B oligo ant
Cc1cccc(C(=O)Nc2ccc(C(=O)/C=C/c3cccnc3)cc2)c1	/	/	/	-4	/	/
C=CCn1c(=O)c2ccccc2n2c(SCC(N)=O)nnc12	/	0.43	/	-1	12	0.58
O=S1(=O)CCOC[C@H](Cc2ccccc2)N1Cc1cccc(Cl)c1	/	-0.73	/	/	/	/
CCOc1ccccc1C1NC(=O)NC(C)=C1C(=O)OC1CCCCC1 (stereo unspecified)	-5	-2.3	-4	0	9	-1.7
CC(/C=C1\SC(=S)N(CCCC(=O)Nc2ccc(C(=O)O)cc2)C1=O)=C\c1ccccc1	/	/	/	13*	/	/
N#CC1=C(N)S[C@@H](C(=O)c2ccc(F)cc2)[C@@H]1c1cccs1	/	-4.7*	/	-2	-5	-0.54
O=C1[C@H]2[C@@H](C(=O)N1c1cc(Cl)cc(Cl)c1)[C@]1(C(=O)Nc3ccccc31)N1CCC[C@@H]21	-6	-1.9	-2	-2	6	-0.14
Cn1c(C(=O)N2CCCC(C(=O)NCc3ccc4c(c3)OCO4)C2)cc2sccc21 (stereo unspecified)	-1	-2.6	-1	-1	-11	/
CCCCn1c(NC(=O)c2ccccc2Cl)c(C#N)c2nc3ccccc3nc21	106*	-8.8*	-9	-6	-20	-1.2
Cc1cc(NCCCn2ccnc2)n2ncc(-c3ccccc3)c2n1	50*	/	-3	-6	-17	-0.1
Cc1nn(Cc2ccc(C(=O)NC(C)(C)C)o2)c(C)c1Br	74*	0.73	-7	0	-9	0.81
Nc1c2c(nc3ccn(-c4ccccc4)c(=O)c13)CCCCC2	-3	0.21	-3	4.9*	6	-0.09
CC(C)(C)n1nnnc1C(c1ccc(Cl)cc1)N(Cc1cccnc1)Cc1ccco1 (stereo unspecified)	/	-9.5*	/	-5	8	-0.84
Cc1ccc(S(=O)(=O)n2nc(-c3ccc(Cl)cc3)nc2NCc2ccco2)cc1	-32	-6.6*	-3	-1	0	-0.7
CCc1ccc(Cn2nnc(C(=O)Nc3ccc(OC)cc3OC)c2N)cc1	-2	0.6	-4	-4	-1	/
O=C1CCC[C@H]2c3[nH]c4ccccc4c3CCN12	/	-1.4	/	/	/	/
Cn1cccc1Cc1nnc(SCC(N)=O)n1-c1ccc(F)cc1	0	0.66	-4	-2	-5	/
COc1cc(/C=C2\SC(=S)N(Nc3ncc(C(F)(F)F)cc3Cl)C2=O)ccc1O	-3	-2.5	4	-1	/	-3.1*
NC(=O)c1sc2nccc(Nc3ccccc3)c2c1N	-4	1.6	1	-5	-8	0.92
CCC(c1nnnn1C(C)(C)C)N1CCN(c2cc(Cl)ccc2C)CC1 (stereo unspecified)	-5	-3.8*	0	0	4	-1.2
CC(=O)C1=C(O)C(=O)N(Cc2ccco2)C1c1ccccc1 (stereo unspecified)	11	0.28	-2	-2	-1	0.72
COc1ccc(S(=O)(=O)N2CCCC(C(=O)Nc3cccc(C(C)=O)c3)C2)cc1 (stereo unspecified)	-10	/	-5	-3	-25	-0.52
CC(C)OCCCNc1ncnc2c1[nH]c1ccccc12	84*	-1.4	-9	-5	-25	-0.23
CCC(C)c1ccc(O)c(NC(=O)c2ncn[nH]2)c1 (stereo unspecified)	-33	0.52	4	5.3*	10	-0.89
COC(=O)C1=C(C)N(c2ccc(OC)cc2)C(=O)/C1=C\c1cccs1	/	/	/	-3	/	/
SMILES	Mac1 fbg inh	Cav3 T inh	CD11b adhes enh	MRP-1 activ	MRP reversal	PTK2B oligo ant
CCOC(=O)c1ccccc1NC(=O)CSc1nnc(COc2ccccc2C)n1C	-3	-4.6*	-1	2	9	-0.72
Cc1ccc(C)c(CN2CCCN(C(=O)Cn3ncc4c3-c3ccccc3OC4)C2)c1	10	-6*	-1	-4	-10	/
O=C(CN1CCCCCCC1)N/N=C/c1ccc(F)cc1F	/	/	/	-2	/	/
CC1CCN(S(=O)(=O)c2ccc(Cl)cc2Br)CC1	/	-0.68	/	-1	-4	-0.24
CC1CC(C)CN(C(=O)c2ccc3c(c2)N(Cc2ccccc2)CCS3)C1 (stereo unspecified)	21	-7.7*	-3	0	-7	/
O=S(=O)(NC1CCCCCC1)c1ccc(Br)s1	/	-4.9*	/	-4	10	-1.1
COc1ccccc1/C=C/C(=O)NCC(=O)N/N=C/c1cc(Br)ccc1OC	2	-9.3*	-3	1	-11	-0.11
COc1ccccc1NS(=O)(=O)c1cccc(C(=O)N/N=C/c2cn(-c3ccccc3)nc2-c2ccccc2)c1	/	/	/	-2	/	/
O=C(CSCCO)Nc1ccc(C23CC4CC(CC(C4)C2)C3)cc1	/	0.064	/	-1	-15	-0.2
COc1ccc(CCCc2nnc(SCC(=O)Nc3cccc(C)c3)o2)cc1	-5	-2	0	-1	6	0.74
CCOC(=O)c1cc2sccc2n1CC(=O)N1CCc2ccccc21	3	-0.07	6	-1	-9	-3.5*
CC(C)CCNc1nc2c(cc1C#N)COC(C)(C)C2	-6	-1.3	12	-2	4	-0.48
N/C(=N\OC(=O)c1cc(-c2ccccc2)nc2ccccc12)c1cccnc1	/	/	/	1	/	/
O=C(CSc1ncccn1)Nc1ccc(S(=O)(=O)N2CCCCC2)cc1	/	-0.27	/	-3	-9	0.35
CCCCCNC(=O)C(C#N)c1nc2ccccc2nc1N1CCCC1 (stereo unspecified)	-10	-7.1*	21	-3	5	-0.21
COC(=O)C(CC(C)C)NC(=O)CSc1nc(-c2ccccc2)c(C#N)c(=O)[nH]1 (stereo unspecified)	-19	-0.67	2	11*	-13	-0.74
COc1ccc(-c2cc3nc(C)cc(C)n3n2)c(OC)c1	/	/	/	/	-11	/
CC(=O)n1cc(C(C[N+](=O)[O-])SCCN)c2ccccc21 (stereo unspecified)	/	-3.8*	/	-1	0	1.5
CCOc1ccc(NC(=O)CN2CCN(CC(=O)Nc3ccc(F)cc3)CC2)cc1	/	0.55	/	-6	-23	0.45
Cn1c(C(=O)N2CCCC(C(=O)NCCCc3ccccc3)C2)cc2sccc21 (stereo unspecified)	6	-4.2*	-2	1	-41	0.52
Cc1ccc(N2OC3C(=O)NC(=O)C3C2c2ccco2)cc1 (stereo unspecified)	10	0.41	-2	-3	5	/
O=C(CSc1ccc(Cl)cc1)OCc1nnc(-c2ccccc2)o1	-29	-0.056	-2	-2	5	0.57
Cc1cccc(N=C2NC(=O)/C(=C3/C(=O)N(C)c4ccccc43)S2)c1C	15	-0.98	-1	-5	6	-2.8
CCCOc1ccc(C2c3c(oc4cc(C)c(C)cc4c3=O)C(=O)N2CCCN(C)C)cc1 (stereo unspecified)	-4	-2.2	0	-2	0	/

Screening data as filed in PubChem.
